# From the supplement of paper PMC6555819
# Key:
# Experiment in all cases: PBM binding z-score (relative to random genomic background probes); higher = stronger binding; sequences stand for … in GC…GCGATTGACAGCGTAGAATGAAGG
# [1] = test system: FXR:RXRa (NR concentration 270 nM, RXRa partner concentration 90 nM)
# Method in brief: (§1)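 Custom Agilent 4×180K protein-binding microarrays carried double-stranded probes, each with a 34-nt variable region. These regions held direct-repeat seeds, single-nucleotide variants, half-site ablations and random human genomic background sequences. Ligand-free nuclear receptor dimers were incubated on the arrays for 1 h, antibodies against each partner (one per run) detected binding, and scanned fluorescence was regression-normalized. Binding z-scores take the random background probes as reference.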
# [2] = test system: LXRa:RXRa (NR concentration 270 nM, RXRa partner concentration 90 nM)
# Method in brief: as §1
# [3] = test system: LXRa homodimer (NR concentration 270 nM)
# Method in brief: as §1
# [4] = test system: LXRb:RXRa (NR concentration 270 nM, RXRa partner concentration 90 nM)
# Method in brief: as §1
# [5] = test system: LXRb homodimer (NR concentration 270 nM)
# Method in brief: as §1
# [6] = test system: PPARa:RXRa (NR concentration 270 nM, RXRa partner concentration 90 nM)
# Method in brief: as §1
# [7] = test system: PPARg:RXRa (NR concentration 180 nM, RXRa partner concentration 90 nM)
# Method in brief: as §1
# [8] = test system: PPARg:RXRa 270nM:90nM, anti-RXR (NR concentration 270 nM, RXRa partner concentration 90 nM)
# Method in brief: as §1
# [9] = test system: PPARg:RXRa 30nM:10nM, anti-RXR (NR concentration 30 nM, RXRa partner concentration 10 nM)
# Method in brief: as §1
# [10] = test system: PPARg:RXRa 90nM:30nM, anti-RXR (NR concentration 90 nM, RXRa partner concentration 30 nM)
# Method in brief: as §1
# [11] = test system: PPARg:RXRa DBDmut IVT, anti-RXR (DBD mutation: RXRa K156A/R161A, NR concentration 270 nM, RXRa partner concentration 90 nM)
# Method in brief: as §1
# [12] = test system: PPARg:RXRa IVT, anti-PPARg (NR concentration 270 nM, RXRa partner concentration 90 nM)
# Method in brief: as §1
# [13] = test system: PPARg DBDmut:RXRa IVT, anti-PPARg (DBD mutation: PPARg1 K132A/R137A, NR concentration 270 nM, RXRa partner concentration 90 nM)
# Method in brief: as §1
# [14] = test system: PPARg DBDmut IVT, anti-PPARg (DBD mutation: PPARg1 K132A/R137A, NR concentration 270 nM)
# Method in brief: as §1
# [15] = test system: PPARg homodimer (NR concentration 180 nM)
# Method in brief: as §1
# [16] = test system: PXR:RXRa (NR concentration 270 nM, RXRa partner concentration 90 nM)
# Method in brief: as §1
# [17] = test system: PXR homodimer (NR concentration 270 nM)
# Method in brief: as §1
# [18] = test system: RARa:RXR (NR concentration 270 nM, RXRa partner concentration 90 nM)
# Method in brief: as §1
# [19] = test system: RARa homodimer (NR concentration 270 nM)
# Method in brief: as §1
# [20] = test system: RARb:RXRa (NR concentration 270 nM, RXRa partner concentration 90 nM)
# Method in brief: as §1
Sequence,PBM binding z-score [1],PBM binding z-score [2],PBM binding z-score [3],PBM binding z-score [4],PBM binding z-score [5],PBM binding z-score [6],PBM binding z-score [7],PBM binding z-score [8],PBM binding z-score [9],PBM binding z-score [10],PBM binding z-score [11],PBM binding z-score [12],PBM binding z-score [13],PBM binding z-score [14],PBM binding z-score [15],PBM binding z-score [16],PBM binding z-score [17],PBM binding z-score [18],PBM binding z-score [19],PBM binding z-score [20]
GTATCAAGGTGAATAGGTCGTTGATGAGTAGGCG,0.903,1.1,0.272,0.689,0.229,2.65,2.43,2.76,1.16,2.08,3.31,4.02,1.21,0.758,1.45,0.996,0.271,2.01,0.786,2.14
CGTCCAAGGTCAAGGTCAGAGAAAGAGACTCGAA,7.9,5.84,0.844,4.67,0.838,5.99,6.4,6.27,2.49,5.02,4.02,4.66,0.309,-0.449,3.52,4.81,1.27,5.48,2.01,5.62
TCTCGGAGGACACGAAAGGTCAGAGCGCGACATC,3.05,4.07,2.95,3.16,-0.239,3.64,1.36,2.96,2.26,2.66,1.45,1.17,-0.212,-0.0951,3.06,4.27,0.685,4.73,1.1,4.27
CAAACTAGCTCACAGAGGTCAAAGTCCGTGCGTA,4.84,5.04,5.7,4.99,1.59,4.82,2.1,3.38,1.05,2.74,0.877,2.03,0.153,0.182,4.66,5.9,3.09,6.47,2.88,3.87
TCAGCTAGGTCAGTTGGTCAGCTAACGAGCTGCC,0.695,0.358,-0.597,0.201,-0.435,1.22,0.615,1.71,1.93,1.94,2.84,2.65,-0.243,0.225,-0.166,0.0327,-1.06,0.304,-0.936,3.31
ATCTCTAGGTCAGACTCAGTTCAGTGAAGAACGC,2.16,3.65,3.15,2.13,2,2.7,3.02,2.96,0.87,2.1,5.06,5.22,1.01,1.61,2.14,4.07,1.69,2.07,1.03,3.51
ACTGGCAGGCCAAGTTTGGGTCACTCAAACAAAG,0.314,0.00721,-0.384,0.727,-0.59,1.36,-0.374,-0.085,-0.662,-0.496,-0.444,0.61,-1.01,-1.29,0.0864,0.677,-0.347,1.4,-0.396,1.74
GCGACTGGGGCAACGCAGGTTACCATAAGGTTGG,0.326,0.211,-0.468,0.14,-0.947,1.52,1.61,1.27,-0.287,0.414,4.39,4.13,-0.305,-0.763,-0.0289,0.606,-0.69,0.702,-1.06,1.19
CTCGACAGGTCGTGCTCAGGTGAGTATACCAAAC,0.806,0.431,-0.39,0.643,-0.717,1.59,0.0674,0.515,-0.386,-0.107,0.245,0.534,-0.84,-0.0221,0.723,0.437,-0.328,1.08,-0.81,1.42
ATATGTAGGTTACATCCGGTTCATTCAGGCTATG,1,4.13,1.07,2.07,0.614,3.53,5.17,4.39,2.2,3.81,7.75,7.32,3.76,2.01,1.08,3.66,5.68,1.55,0.415,1.22
AGAACGTGGGCAATGAGTTGATAGCACGGGTGGC,-0.669,-0.786,-0.475,-1.07,-0.973,-0.601,0.723,-0.543,-0.342,-0.679,-0.374,-0.0857,-0.361,-0.494,-0.516,-0.399,-0.204,-0.5,-0.521,-0.261
GCTAGCAGGGCATTTGGGTCACTCAATGACGGGC,0.398,0.383,-0.133,0.541,-0.663,1.77,1.28,1.08,-0.197,0.478,2.42,3.14,0.0662,-0.844,0.341,1.06,0.171,1,-0.58,1.76
AGTCAAAGTTGACTAGGTAACGTAAGATTCAGCT,-0.527,-0.187,-0.527,-0.137,-0.608,1.41,2.01,2.7,0.453,1.91,1.93,2.8,0.549,0.744,-0.383,-0.11,-0.595,0.0496,-0.0612,1.13
CCGACTGGGGCAAGGTTACCTTAACGCACAGCCA,0.184,0.54,-0.581,0.495,-1.66,1.97,2.58,3.54,0.821,3.07,3.34,3.76,-1.05,-0.772,0.376,0.303,-0.595,0.858,-0.882,1.63
AGCCAAAGTTCAGGACGAGGTAACGTAAAGCACG,4.33,3.71,1.39,1.94,0.134,3.22,3.24,3.54,0.828,2.74,-0.0528,1.03,-0.637,-0.0617,1.29,2.65,0.942,2.64,0.246,4.33
GAAACGAGGGCAAGTTGATAGCAGAGTTTGATGG,1.07,0.537,-0.42,0.157,-0.895,2.38,1.76,1.76,0.251,1.2,5.01,4.04,0.483,0.387,0.633,0.91,1.01,0.741,-0.324,2.48
TAGCCTAGGTCAGATCGCGCCAGTATACGCTATA,1.75,0.937,-0.15,1.09,-0.19,1.63,0.856,0.842,0.125,0.595,0.721,1.46,-0.73,0.133,0.207,0.262,-0.578,0.7,-0.794,2.95
TGAATGAGGTTAAAGATTAGGGAACGTGGCGTCG,2.45,2.05,-0.0169,1.38,0.449,3.74,3.78,4.94,2.32,4.36,2,2.99,1.53,0.276,0.705,1.33,0.337,1.98,0.424,1.97
AGAAGGAGGTTATACGTAGATCAGGGAAGAAAGT,1.61,1.45,0.366,1.43,0.303,2.43,1.33,1.28,0.492,0.986,2.41,1.24,2.08,0.617,1.18,1,1.06,0.963,1.33,1.34
GCTTGTAGATCAAGGATAAGAAAGACTAAGCTAA,-0.495,-1.03,-0.557,-0.935,-0.998,-0.619,0.375,0.179,-0.00993,-0.0632,0.345,-0.0525,-0.469,-0.526,-0.571,-0.567,-0.33,-0.653,-1.12,-1.81
TCGAGTAGGGTACCAATGGGGCATTCAGCTTTCT,-0.419,-0.00421,-0.466,0.0817,-0.885,0.453,-0.266,0.942,0.889,0.836,1.51,1.1,-1.19,-0.695,-0.571,-0.333,-0.807,-0.262,-1.44,0.103
ACTCGGAGGACAAAGGTCTGAGCTACGCCAGTGA,-0.108,-0.415,-0.354,-0.796,-0.665,0.582,1.95,3.29,1.06,3.02,-0.243,0.315,-0.994,-1.15,0.144,-0.428,-0.379,-0.531,-0.889,1.3
TCGAGTAGGTTACCAATAGGGCATTCAGCTTTCT,0.215,2.16,-0.0808,0.671,-1.16,1.36,0.697,1.32,1.08,1.1,3.28,2.9,-0.0313,0.193,-0.151,0.391,-0.656,0.441,-0.367,1.08
GCGACTGGCGCAAAGCAGGTTACCATAAGGTTGG,-0.457,-0.431,-0.662,-0.683,-1.4,-0.182,0.258,-0.247,-0.734,-0.475,-0.223,-0.321,-1.05,-1.11,-0.736,-0.34,-0.486,-0.0579,-0.958,-0.386
GCAGACAGGTGAAACACAGGTAACTCAGGGTGGC,0.0737,0.312,-0.336,-0.415,-0.7,0.874,0.952,0.125,-0.424,-0.0605,0.926,0.641,-0.0327,-0.651,-0.0531,-0.0674,-0.462,0.56,-0.402,0.685
GCTTTTAGATCAAGGTTAAGAAAGACTAAGCTAA,0.411,1.15,-0.245,0.993,0.252,1.49,0.495,1.1,0.053,0.706,0.974,0.787,0.785,0.404,0.294,0.507,0.294,1.07,0.203,1.04
